Results as given in a collection of fitness landscapes (doi:10.1126/science.1257360).
The full ranking holds about 140,000 sequences; the median of “enrichment ratio after two sorts for PhoP signalling” is about 0, and the highest 2% start at about 11. The full list was thinned out, with the highest values kept by preference.

B1: PhoQ; a variant is named by its letters at X, in order, P23837 (parent)
chain: MKKLLRLFFPLSLRVRFLLATAAVVLVLSLAYGMVALIGYSVSFDKTTFRLLRGESNLFYTLAKWENNKLHVELPENIDKQSPTMTLIYDENGQLLWAQRDVPWLMKMIQPDWLKSNGFHEIEADVNDTSLLLSGDHSIQQQLQEVREDDDDAEMTHSVAVNVYPATSRMPKLTIVVVDTIPVELKSSYMVWSWFIYVLSANLLLVIPLLWVAAWWSLRPIEALAKEVRELEEHNRELLNPATTRELTSLVRNLNRLLKSERERYDKYRTTLTDLTHSLKTPLXXLQXXLRSLRSEKMSVSDAEPVMLEQISRISQQIGYYLHRASMRGGTLLSRELHPVAPLLDNLTSALNKVYQRKGVNISLDISPEISFVGEQNDFVEVMGNVLDNACKYCLEFVEISARQTDEHLYIVVEDDGPGIPLSKREVIFDRGQRVDTLRPGQGVGLAVAREITEQYEGKIVAGESMLGGARMEVIFGRQHSAPKDE

Variants of: B1
Assay: enrichment ratio after two sorts for PhoP signalling (ratio (wild type AVST 3.29)); higher = more functional
Conditions: with PhoP (E. coli)

Variant	enrichment ratio
LPHR	≤ 0.25
ADGW	≤ 0.25
NDRR	≤ 0.25
IIAQ	≤ 0.25
SFDP	≤ 0.25
VFVP	≤ 0.25
AKQI	≤ 0.25
QEQY	≤ 0.25
TEEN	3.06
TEQN	34.8
TEGY	1.36
IQIY	≤ 0.25
WQIY	≤ 0.25
AQIY	24
TEQY	12.5
AQQI	14.3
ADQI	≤ 0.25
TEYM	≤ 0.25
DNYP	≤ 0.25
EFNV	≤ 0.25
FGIV	2.4
ALMP	≤ 0.25
MHTV	≤ 0.25
FMAD	≤ 0.25

Variant	enrichment ratio
GMNN	≤ 0.25
WNWL	≤ 0.25
SPTG	≤ 0.25
SQSI	16.7
SRSI	≤ 0.25
STSI	8.26
SSSK	≤ 0.25
SGSK	≤ 0.25
TVTG	15.3
SSSI	15.2
SSSR	≤ 0.25
SGSI	15.9
KSTG	≤ 0.25
SGDH	≤ 0.25
MQVF	1.6
KTET	≤ 0.25
FTCL	9.73
RLFE	≤ 0.25
YKMG	≤ 0.25
LISD	≤ 0.25
TVSI	17.4
DDSI	≤ 0.25
NVSI	≤ 0.25
FSSI	0.692

Variant	enrichment ratio
KSSI	≤ 0.25
VLSI	≤ 0.25
SPSI	≤ 0.25
SESI	12.7
TSSI	19.5
TLSI	18.6
SESR	4.3
LLSI	≤ 0.25
DSES	≤ 0.25
NHHT	≤ 0.25
VGTA	≤ 0.25
EQHP	≤ 0.25
LVPM	≤ 0.25
QFFS	≤ 0.25
TTNV	7.65
PFAG	≤ 0.25
DGGW	≤ 0.25
SNSI	12.4
WLSI	≤ 0.25
SNSR	≤ 0.25
SNSK	≤ 0.25
KYSI	≤ 0.25
SLSI	12.7
SISI	19.1

Variant	enrichment ratio
RISI	≤ 0.25
KLSI	≤ 0.25
MVAF	8.08
VNTQ	≤ 0.25
FEKW	≤ 0.25
RVKS	≤ 0.25
YPRG	≤ 0.25
SCPI	15.2
SCPA	≤ 0.25
SCGD	≤ 0.25
SCSK	14.3
SCPM	7.6
SCSR	6.9
PQKP	≤ 0.25
RTKL	≤ 0.25
YQFF	≤ 0.25
PSPG	≤ 0.25
GCSN	3.22
QCSN	17.6
QCWG	1.24
QCSG	32
QCSK	≤ 0.25
GCSG	6.35
YSWT	≤ 0.25

Variant	enrichment ratio
VTWY	≤ 0.25
LKQC	≤ 0.25
MYLH	≤ 0.25
YKYI	≤ 0.25
TDCI	≤ 0.25
ADCS	≤ 0.25
FDCA	≤ 0.25
LTCQ	≤ 0.25
TDCA	14.6
TDCQ	20.3
TDCS	11.3
FDCQ	≤ 0.25
KDCA	≤ 0.25
ERGV	≤ 0.25
TKWP	≤ 0.25
TGMY	12.7
STMY	12.6
KYMY	≤ 0.25
PTMY	≤ 0.25
ADMY	0.253
AGMY	20
TKMY	24
AIMY	6.62
HKMY	≤ 0.25

Variant	enrichment ratio
NGMY	≤ 0.25
SWMY	≤ 0.25
RGMY	≤ 0.25
ICMS	2.8
QRAT	≤ 0.25
FCCR	≤ 0.25
DASH	≤ 0.25
RNKS	≤ 0.25
ATMY	7.37
AEME	29.5
KSMY	≤ 0.25
AEMY	20.4
TSMY	12.3
AEYE	≤ 0.25
NSMY	≤ 0.25
YTMY	≤ 0.25
NEMY	≤ 0.25
TGME	≤ 0.25
CTMY	42.4
WIMY	≤ 0.25
NYYK	≤ 0.25
IYHP	≤ 0.25
HPGR	≤ 0.25
EGAD	≤ 0.25

Variant	enrichment ratio
VQVR	≤ 0.25
KMTK	≤ 0.25
RCAP	≤ 0.25
FMFM	≤ 0.25
SRMC	≤ 0.25
VEMC	15.7
MEMC	4.97
VCMC	1.73
VYMC	0.507
TYMC	≤ 0.25
VPMC	≤ 0.25
ITMC	≤ 0.25
TEMC	18.9
TCMC	24.2
IEMC	12.9
EEMC	≤ 0.25
DVLN	≤ 0.25
IGSC	≤ 0.25
SHAH	5.87
VCLL	6.51
FKPV	≤ 0.25
YAMC	≤ 0.25
QEMC	≤ 0.25
KYMC	≤ 0.25

Variant	enrichment ratio
SYMC	≤ 0.25
SPMC	≤ 0.25
SEMC	18
SLMC	3.3
SCMC	12.6
NEMC	≤ 0.25
SIMC	19.4
TAMC	14.6
KAMC	≤ 0.25
KIGP	≤ 0.25
VITT	≤ 0.25
TPNM	≤ 0.25
YGCE	≤ 0.25
NYTT	≤ 0.25
FHLQ	≤ 0.25
ESME	≤ 0.25
VRRK	≤ 0.25
PKDY	≤ 0.25
VMIQ	≤ 0.25
YFFH	≤ 0.25
WWTW	≤ 0.25
GPQA	≤ 0.25
SAMC	18.1
STMC	8.81

Variant	enrichment ratio
IIMC	≤ 0.25
EEMP	≤ 0.25
QQNV	≤ 0.25
YMKP	≤ 0.25
HAQM	≤ 0.25
TMQM	12.8
KMQM	≤ 0.25
NNCK	≤ 0.25
TNQM	14.3
NNQM	30
MNQM	≤ 0.25
TWQM	≤ 0.25
LNQM	≤ 0.25
VGDP	≤ 0.25
RAMR	≤ 0.25
YTYM	≤ 0.25
WMWP	≤ 0.25
SDVC	11.5
SCIC	7.92
STIC	13
KDVC	≤ 0.25
TDIC	14.4
KSIC	≤ 0.25
LTIC	≤ 0.25

Variant	enrichment ratio
SYVC	0.486
TDVG	4.14
SDVG	1.53
TDVC	24.1
YTIC	≤ 0.25
NESI	≤ 0.25
PFYL	≤ 0.25
GFIL	≤ 0.25
INEF	≤ 0.25
MTNK	≤ 0.25
IERL	≤ 0.25
MGNR	≤ 0.25
FHQW	≤ 0.25
WMHQ	≤ 0.25
VIIW	≤ 0.25
SYIC	0.411
SDRC	≤ 0.25
SDIC	15.1
VCHE	≤ 0.25
GIRT	≤ 0.25
ASGM	22.7
ASPM	0.773
ASWM	≤ 0.25
ASRM	≤ 0.25

Variant	enrichment ratio
ASAY	4.58
ASAM	20.2
ASGD	≤ 0.25
ASTM	12.3
ASDH	≤ 0.25
TKYS	≤ 0.25
NHDM	≤ 0.25
KGIG	≤ 0.25
IWNF	≤ 0.25
ETES	≤ 0.25
IRLA	0.272
GMFY	≤ 0.25
FLEE	≤ 0.25
PCYL	≤ 0.25
FIHC	≤ 0.25
LFFW	≤ 0.25
KMQS	≤ 0.25
TMQP	≤ 0.25
MMQI	≤ 0.25
NMQS	≤ 0.25
TMQS	14.3
TMQI	12.3
KESH	≤ 0.25
VQMH	≤ 0.25

Variant	enrichment ratio
RVAL	≤ 0.25
TFSK	≤ 0.25
CFSS	11.9
TGSS	11
WFSS	≤ 0.25
VFSS	≤ 0.25
TFSS	11.4
LGDN	≤ 0.25
FQYK	≤ 0.25
KYSM	≤ 0.25
SISM	16
SVGM	9.35
ITSM	2.11
SVSM	13.3
STSM	16.4
LTSM	≤ 0.25
SNSF	10.8
SNSM	33.4
SVRM	≤ 0.25
SISF	10.7
HVDL	≤ 0.25
YFNP	≤ 0.25
PTIT	≤ 0.25
IFSN	≤ 0.25

Variant	enrichment ratio
KGDF	≤ 0.25
SMHF	≤ 0.25
NSSM	0.911
SMSM	12.4
SCSM	14.5
SDSM	1.33
SRSM	0.977
SMSF	5.95
SSSF	10
SSSM	14.8
SQSM	15.9
SCSF	9.85
FCSM	0.747
SGVE	≤ 0.25
SWGV	≤ 0.25
IDET	≤ 0.25
RIHD	≤ 0.25
LNHQ	≤ 0.25
